CYP2C9 inh: blockers of cytochrome P450 2C9 activity – biochemical, luminescence, ADME assay, primary screen. CYP2C9 Supersomes, luciferin-H conversion. inhibition, % at 5 µM. actives 20% (n = 96,000). AID 777, 2007. P11712;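 active = blocking of liver enzyme CYP2C9 beyond about 50% at 5 µM, limit read from the data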
Target sequence (P11712 whole entry, looked up): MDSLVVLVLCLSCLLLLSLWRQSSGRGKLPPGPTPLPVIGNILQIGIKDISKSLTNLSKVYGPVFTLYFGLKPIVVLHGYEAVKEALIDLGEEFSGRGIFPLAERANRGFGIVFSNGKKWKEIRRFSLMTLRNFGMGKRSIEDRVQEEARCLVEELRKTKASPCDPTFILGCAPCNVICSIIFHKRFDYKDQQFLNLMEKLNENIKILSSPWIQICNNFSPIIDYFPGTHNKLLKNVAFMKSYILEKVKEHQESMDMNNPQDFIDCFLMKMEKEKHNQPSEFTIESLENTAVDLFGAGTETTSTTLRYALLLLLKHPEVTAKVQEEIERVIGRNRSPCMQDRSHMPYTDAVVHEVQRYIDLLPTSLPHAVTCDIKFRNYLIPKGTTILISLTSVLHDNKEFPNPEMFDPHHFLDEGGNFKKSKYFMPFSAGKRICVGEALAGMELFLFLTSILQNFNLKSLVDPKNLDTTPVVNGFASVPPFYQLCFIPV
Cav32 inh: Cav3.2 calcium influx blockers – cell-based, Fluo-4 calcium fluorescence, FDSS, MLSMR library, primary screen; Voltage-dependent T-type calcium channel subunit alpha-1H (Homo sapiens), O95180; Cav3.2-expressing cells; active compounds read low; B-score at 10 µM; actives 4% (n = 100,000);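 active = single-dose well whose peak fluorescence ratio is a statistical outlier from its plate by either plate-standardised score or position-corrected B-score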
CYP2C9 act: human CYP2C9 activators, primary screen, biochemical, luminescence. Cytochrome P450 2C9 (Homo sapiens), P11712. recombinant CYP2C9, luciferin-H conversion; active compounds read high; factor 1 = untreated enzyme, 0 = blocked. activation factor at 5 µM. actives 1.4% (n = 96,000);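 active = activation factor of 2 or more for CYP2C9 at a 5 µM dose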;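 note: 0 = sulfaphenazole-blocked wells and 1 = vehicle-only wells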
CYP2C19 activ: human CYP2C19 activators, primary screen, biochemical, luminescence; activation factor at 5 µM; recombinant CYP2C19, luciferin-H EGE luminescence; active compounds read high; 0 = fully inhibited enzyme, 1 = untreated enzyme; Cytochrome P450 2C19 (Homo sapiens), P33261; 96,000 tested, under 10 active; AID 1025, 2008;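 active = activation factor of at least 2 at 5 µM in the primary screen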;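 note: 0 = wells with 2.5 mM tranylcypromine and 1 = vehicle-only wells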
CYP2C19 inh: blockers of cytochrome P450 2C19 activity – biochemical, luminescence, ADME assay, primary screen. AID 778, 2007. actives 21% (n = 96,000). P33261. inhibition, % at 5 µM. CYP2C19 Supersomes, luciferin-H EGE luminescence, 30 min;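 active = CYP2C19 inhibition above a set limit at 5 µM in the primary screen, cut at about 50% in these data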;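 note: plate controls were negative control wells for no effect and 2.5 mM tranylcypromine positive control for full effect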
Starred values were filed as active, the others as inactive; nt = no result shown. Sampled rows, rich in hits. Any-hit rate of the full collection: about 27%.

SMILES	CYP2C9 inh	Cav32 inh	CYP2C9 act	CYP2C19 activ	CYP2C19 inh
Cc1ccc(NC(=O)N(Cc2ccco2)Cc2cc3cc(C)cc(C)c3nc2Cl)cc1	50*	nt	0.5	0.8	19
CC(C)COC(=O)C1C2C=CC3(CN(C4CCCC4)C(=O)C13)O2 (stereo not drawn)	4	0.88	1	1	-4
Cc1cc(-c2c(C)[nH]n(-c3ccccc3)c2=O)n(-c2ccccc2)n1	81*	-0.32	0.2	1	1
COc1ccc(OC)c(/C(O)=C/C(=O)C(=O)Nc2cc(C)cc(C)c2)c1	-16	-9.1*	1.2	0.7	29
CC(C)C12CN3CC(C(C)C)(CN(C1)C3c1ccccc1O)C2=O (stereo not drawn)	90*	-2.5	0.1	0.1	91*
O=C(Nc1ccn(Cc2ccccc2F)n1)c1ccc(COc2ccc(Br)cc2)cc1	9	-4.6*	0.9	0.9	9
Cc1ccc(S(=O)(=O)/N=C(/NC(=S)Nc2ccccc2)c2ccccc2)cc1	44	-1.7	0.6	0.8	25
Cc1onc(-c2c(F)cccc2Cl)c1C(=O)NCc1cccs1	84*	-1.3	0.2	0.2	85*
CC1CC(C)CN(C(=O)COc2ccc(-c3nnco3)cc2)C1 (stereo not drawn)	24	-0.18	0.8	0.5	50*
CCCOC(=O)c1ccc(Oc2cn[nH]c2-c2ccc(OC)cc2O)cc1	99*	nt	0	0	97*
O=C(CN(Cc1ccccc1)S(=O)(=O)c1ccccc1)N/N=C/c1ccccc1[N+](=O)[O-]	65*	-1.9	0.3	0.6	42
O=C(c1ccc(CS(=O)(=O)c2ccccc2)o1)N1CCOCC1	23	-0.66	0.8	0.8	18
O=c1c2ccccc2nc(SCc2cn3ccsc3n2)n1-c1ccccc1	94*	nt	0.1	0.2	84*
CCn1cc(Br)c(C(=O)Nc2cccc(Cl)c2)n1	66*	-0.56	0.3	0.1	94*
COc1ccc(C(C[N+](=O)[O-])c2c(-c3ccccc3)cc3ccccn23)cc1OC (stereo not drawn)	30	nt	0.7	0.8	17
O=C(OCn1nnc2ccccc2c1=O)c1cc2ccccc2o1	nt	-0.098	nt	nt	nt
CCOC(=O)CN1C(=O)SC(CC(=O)Nc2nccs2)C1=O (stereo not drawn)	35	-0.13	0.7	0.7	27
CCOc1ccccc1NC(=O)CN(c1ccc(OC)cc1)S(=O)(=O)c1c(C)noc1C	90*	-3.8	0.1	0.1	89*
COCOc1ccc(-c2oc3c(C/C=C(\C)CCC=C(C)C)ccc(O)c3c(=O)c2OCOC)c(OCOC)c1	nt	-1.8	nt	nt	nt
Cc1ccc(S(=O)(=O)N2CCN(C(=O)CSc3nnnn3C)C2)cc1	-8	0.059	1.1	1	-4
O=C(CN1CCC(c2nc3ccccc3s2)CC1)NCc1cccs1	-4	-0.053	1	0.9	7
O=C1C2CCCN2C(c2ccc(Br)cc2)N1c1ccc(F)cc1 (stereo not drawn)	21	-0.22	0.8	0.3	66*
O=C(NC1=NCCS1)c1sc2ccccc2c1Cl	-14	1.9	1.1	0.8	20
COC(=O)C(C)NS(=O)(=O)c1ccc(NC(C)=O)cc1 (stereo not drawn)	14	-0.21	0.9	0.9	14
CCc1nc(SCC(=O)N2CCC(C)CC2)c2c(=O)n(C)c(=O)n(C)c2n1	nt	0.95	nt	nt	nt
SMILES	CYP2C9 inh	Cav32 inh	CYP2C9 act	CYP2C19 activ	CYP2C19 inh
N=c1c(S(=O)(=O)c2ccc(Cl)cc2)cc2c(=O)n3ccccc3nc2n1CCN1CCOCC1	59*	nt	0.4	0.6	40
O=C1C=C(NCc2ccc(Cl)cc2)CC(c2ccco2)C1 (stereo not drawn)	60*	0.043	0.4	0.1	93*
CC(=O)N1CCC2(CC1)C(C#N)=C(N)Oc1n[nH]c(C)c12	-21	0.0074	1.2	1.1	-10
COc1ccccc1OCC(=O)NCc1cccs1	9	0.75	0.9	0.4	59*
CCOC(=O)c1nnn(-c2nonc2N)c1-c1ccccc1	18	0.22	0.8	0.3	72*
N#C/C(=C/c1ccccc1)c1nn(CCO)c(N)c1C#N	77*	0.24	0.2	0.1	94*
CCc1nnc(NC(=O)CSc2ncc(-c3ccccc3)n2C)s1	45	1.5	0.6	0.6	38
O=C(N[C@@H](Cc1ccccc1)C(=O)O)c1ccncc1	nt	0.35	nt	nt	nt
O=S(=O)(N/N=C/c1ccc2c(c1)OCCO2)c1ccc(Cl)cc1	71*	-1.5	0.3	0.7	32
CCN=C1SC(CC(=O)Nc2sc3c(c2C#N)CCCC3)C(=O)N1CC (stereo not drawn)	53*	0.026	0.5	0.8	20
O=C(CSc1oc(-c2ccc(F)cc2)nc1S(=O)(=O)c1ccccc1)NCC1CCCO1 (stereo not drawn)	nt	1.2	nt	nt	nt
CCOC(=O)C1CSC(CC(=O)Nc2ccc(Cl)c(Cl)c2)C(=O)N1 (stereo not drawn)	-37	-2.4	1.4	0.8	18
CCOC(=O)Cc1csc(SCC(=O)c2c(N)n(CC(C)C)c(=O)n(C)c2=O)n1	8	nt	0.9	0.8	17
CCC(CO)NC(=O)c1ccc(-c2nn(C)c(=O)c3ccccc23)cc1 (stereo not drawn)	33	0.68	0.7	1	1
Nn1c(SCc2nc3ccccc3[nH]2)nnc1-c1ccccc1	-36	0.78	1.4	0.9	14
COc1ccccc1-n1cnc2cc(NCc3ccco3)ccc21	-101	-2.1	2*	0.1	93*
CCOC(=O)c1sc(-c2ccccc2)cc1N	80*	-0.028	0.2	0.1	90*
Cc1cccc(NS(=O)(=O)c2ccccc2)n1	-8	0.27	1.1	1.1	-6
CC(C)Nc1nc(NC(C)C)nc(C(N)=O)n1	24	-0.07	0.8	0.9	5
Cc1ccc(S(=O)(=O)N(C)c2ccc(C(=O)N3CCCCC3)cc2)cc1	74*	0.86	0.3	0.4	55*
COc1ccc(C(=O)N(CC2CCCO2)C(C(=O)NC2CCCC2)c2ccc(C)cc2)cc1OC (stereo not drawn)	24	0.95	0.8	1	-2
Cn1c(=O)c2cc(S(=O)(=O)NC(C(=O)NCc3cccnc3)c3ccccc3)ccc2n(C)c1=O (stereo not drawn)	13	0.19	0.9	0.7	29
Cc1ccc(C(=O)NCC2(c3ccccc3)CCCC2)cc1	45	-3.9*	0.6	0.7	30
Cc1cc(C(=O)CSc2nc3ccccc3c(=O)[nH]2)c(C)n1C	49	0.88	0.5	0.5	50
CCOC(=O)CCc1c(C)nc(SCCCn2c(=O)[nH]c3ccccc32)c(C#N)c1C	64*	0.23	0.4	0.5	46

High-throughput results (PubChem)
